An excerpt weighted towards active compounds, which were near 3.4% of everything screened.
NPSR antagonist: qHTS Assay for Antagonists of the Neuropeptide S Receptor: cAMP Signal Transduction; 1% of 220,000 active; CHO-NPSR cells, cAMP TR-FRET, antagonist mode; Potency, µM (top dose mostly 38.3 µM), without a hit: at the highest dose activity change, negative = inhibition, hits mostly inhibitors; further: potency means the concentration at half of the fitted maximal effect; on the % scale 0 is the no-effect control and ±100 the full control effect; nearly all actives have a fitted effect of over 50% in size
Target sequence (Q6W5P4 whole entry, looked up): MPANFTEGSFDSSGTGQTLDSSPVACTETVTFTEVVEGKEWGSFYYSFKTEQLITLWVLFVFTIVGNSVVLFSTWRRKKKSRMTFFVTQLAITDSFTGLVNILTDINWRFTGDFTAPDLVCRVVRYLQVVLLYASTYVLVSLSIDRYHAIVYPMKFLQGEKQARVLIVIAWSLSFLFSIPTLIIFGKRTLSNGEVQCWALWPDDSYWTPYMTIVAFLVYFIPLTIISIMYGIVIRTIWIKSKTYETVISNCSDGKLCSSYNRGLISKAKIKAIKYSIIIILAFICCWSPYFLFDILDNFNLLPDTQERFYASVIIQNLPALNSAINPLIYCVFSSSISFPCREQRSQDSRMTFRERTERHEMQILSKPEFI
IMPase inh: qHTS Assay for Identifying the Cell-Membrane Permeable IMPase Inhibitors. Inositol monophosphatase 1 (Rattus norvegicus), P97697. CHO-M1 cells, IP1 accumulation, HTRF TR-FRET ratio. inhibition (IP1 accumulation), % at 46.1 µM. 120,000 tested, under 10 active. AID 901, 2007; active means well fitted curve in the direction sought with a large enough effect in the signal ratio, not every such curve was filed as active; inconclusive means small, poorly fitted or top-dose-only effect, or a change in a side signal; inactive means no such curve, though single readings can be large or run the other way; the % refers to the signal ratio;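 further: cells stimulated with carbachol in lithium chloride buffer; plate controls were DMSO basal wells for no effect and reference inhibitor wells for full effect; higher means more IMPase inhibition seen as more IP1 and lower FRET ratio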
Target sequence (P97697 whole entry, looked up): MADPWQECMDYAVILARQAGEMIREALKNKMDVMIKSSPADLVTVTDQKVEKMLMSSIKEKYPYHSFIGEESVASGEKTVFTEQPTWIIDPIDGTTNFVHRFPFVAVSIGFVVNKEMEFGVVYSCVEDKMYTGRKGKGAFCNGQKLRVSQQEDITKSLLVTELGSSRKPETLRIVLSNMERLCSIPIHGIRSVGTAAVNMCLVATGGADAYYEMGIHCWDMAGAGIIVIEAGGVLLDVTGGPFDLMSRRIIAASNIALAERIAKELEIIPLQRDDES
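CHO-M1, 2000 cells/well, cultured 16–30 h; cpd up to 46 uM; carbachol (50 uM solution, stimulation buffer w/ 50 mM LiCl, pH 7.4), 30 min 37C; IP-One TR-FRET, 10 min RT; Ex 320/Em 665, 620; Hill-fit AC50.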
HttQ103 aggreg: qHTS Multiplex Assay to Identify Dual Action Probes in a Cell Model of Huntington: Aggregate Formation (GFP); PC12 HttQ103-GFP aggregates, Acumen cytometry, 40 h; Potency, µM (titrated, usually from 46.1 µM), without a hit: at the top dose activity change, negative = inhibition, hits mostly inhibitors; 1.1% of 220,000 active; AID 1688, 2009; further: potency means the concentration at half of the fitted maximal effect; on the % scale 0 is the no-effect control and ±100 the full control effect; nearly all actives have a fitted effect of over 60% in size
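PC12/HTTQ103-GFP, ecdysone-inducible; teb 100 nM; cpd qHTS titration; GFP aggregates read on laser cytometer, Ex 488/Em 500-530 nm.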
HTT ATP protect: qHTS Multiplex Assay to Identify Dual Action Probes in a Cell Model of Huntington: Cytoprotection (ATP); PC12 HTT-Q103 induced, cytoprotection, ATP luminescence, 40 h; Potency, µM (titrated, usually from 56.4 µM), for the others: cytoprotection (ATP increase), usual class: activators; 0.14% of 230,000 active; further: potency means the concentration at half of the fitted maximal effect; % of control where 0% means no effect; nearly all actives have a fitted effect of over 45% in size
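Readout: ATPlite luminescence (ATP level). Model: stable PC12, inducible Htt exon1 Q103-GFP. Inducer: tebufenozide, 100 nM final. Compounds: dose series. No G418 in medium.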
IMPase Li inh: qHTS Assay for Identifying the Cell-Membrane Permeable IMPase Inhibitors: Potentiation with Lithium. 0.35% of 210,000 active. Potency, µM (doses to about 59.4 µM), inactives show at the highest dose activity, negative = IMPase inhibition, most hits filed as inhibitors. CHO-M1 cells, IP1 TR-FRET (IP-One), carbachol + lithium;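 further: IP1 builds up when IMPase is blocked and the TR-FRET signal falls; potency means the concentration at half of the fitted maximal effect; plate controls were basal vehicle for no effect and high inhibitor control for full effect; nearly all actives have a fitted effect of over 50% in size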
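Steps: plate 2000 CHO-M1 cells per well and culture 16–30 h; add compound and lithium; incubate 30 min, 37C; add d2-IP1 tracer and Eu cryptate anti-IP1 antibody in lysis buffer; read after 10 min at room temperature.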
PNC assembly inh: High Content Assay for Compounds that inhibit the Assembly of the Perinucleolar Compartment; PC3M PTB-GFP, PNC prevalence imaging, 16 h; hits give low values; activity change (PNC), negative = inhibition, % at 10 µM; 3.1% of 140,000 active; AID 2417, 2010;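 active means readout at or below -70, meaning at least 70% loss of cells showing the perinucleolar compartment, a nuclear body marking cancer cells; inconclusive means readout between -30 and a set limit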;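 further: plate controls were DMSO wells for no effect and camptothecin positive control wells for full effect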
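Compounds are pinned in duplicate onto adhered PC3M cells stably expressing GFP-tagged PTB and incubated 16 h at 37 C. Cells are then fixed, nuclei stained with Hoechst, and PNC-positive cells counted.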
Starred values were filed as active, the others as inactive; u = inconclusive; x = not tested or not shown; ! = a repeat was not active; [ ] = dose if it differs, or a comment. Unless noted, the call rests on the fitted dose curve; in most records, active means well fitted curve in the direction sought with a large enough effect; inconclusive means small, poorly fitted or top-dose-only effect, or another doubt; inactive means no such curve, though single readings can be large; an effect the other way counts as inactive or inconclusive.

SMILES | NPSR antagonist | IMPase inh | HttQ103 aggreg | HTT ATP protect | IMPase Li inh | PNC assembly inh
O=C(c1cc(COc2c(F)cccc2F)on1)N1CCC(c2ccncc2)CC1 | 12% | x | 20µM* | -35% | 28% | x
Cc1ccc(C(=O)Nc2nc(C)c(C(=O)Nc3ccc4c(c3)CCC4)s2)cc1 | -18% | 9 | -8% | 5%[1.9 µM] | -4% | -89*
CC(NC(=S)NCc1ccccc1)C12CC3CC(CC(C3)C1)C2 (stereo not drawn) | -26% | x | 15%[9.22 µM] | -77% | 4% | x
CC(=O)N(C)c1ccc(NC(=O)c2ccco2)cc1 | 9%[46.1 µM] | -8 | 28% | -87%[0.074 µM] | 10%[38.3 µM] | 23
CCNc1ncc2nc(-c3ccccc3)c(=O)n(Cc3cccs3)c2n1 | x | x | x | -19% | 3% | x
Cc1ccccc1NC1=C/C(=N\S(=O)(=O)c2cccs2)c2ccccc2C1=O | 3.2µM* | 9 | 1.4µM* | -111% | 52%[38.3 µM] | -29
CO[C@@H]1COC(=O)[C@H](COCc2ccccc2)NC(=O)C/C=C\[C@@H](C)[C@H](OC)COC(=O)[C@H](COCc2ccccc2)NC(=O)C/C=C\[C@H]1C | x | x | x | 20%[10 µM] | x | x
Cc1nc2cnc(N(C)C)nc2n(CCc2ccccc2)c1=O | x | x | x | -33% | 15% | x
Brc1ccc(-c2nc(-c3ccccn3)no2)o1 | 0%[46.1 µM] | 12 | 2% | -81% | 6%[38.3 µM] | 38
COc1ccc(CNC(=O)c2csc(Cc3ccc(OC)cc3)n2)cc1 | -8%[46.1 µM] | -3 | -14% | -19% | -12%[38.3 µM] | 30
C/C(=N\NC(=O)c1ccoc1C)c1cccnc1 | -5%[46.1 µM] | -16 | -11% | 6%[10 µM] | 0% | -89*
COc1ccc2[nH]cc(CCNc3ccnc(-c4ccc(C(=O)N(C)C)cc4)n3)c2c1 | x | x | x | -107% | 14% | x
Cc1ccc(-c2ccc(SCC(=O)N3CCc4ccccc43)nn2)cc1 | -15%[46.1 µM] | 1 | 5% | -5%[10 µM] | 12% | -83*
COc1ccccc1NC(=S)N(Cc1ccc(C)cc1)Cc1ccccn1 | -31% | x | 25µM* | -35% | 9% | x
NCC(O)CC(=O)O (stereo not drawn) | x | x | -5% | 12% | -4% | x
O=Cc1ccc(OC2C=CC(c3ccccc3)OC2CO)cc1 (stereo not drawn) | x | x | x | -16%[10 µM] | x | x
COc1ccc(N=Nc2nc(-c3ccccc3)c(-c3ccccc3)[nH]2)cc1 | -54% | x | u | 15%[10 µM] | 6% | u
O=C(Nc1nnc(C(F)(F)F)s1)c1ccc(Br)s1 | -46% | x | 5.6µM* | x | -2% | x
COC(=O)/C=c1\sc2ncnn2c1=O | -15%[46.1 µM] | -1 | u | -16%[10 µM] | 5% | -81*
C=CCN1C(C(=O)c2ccccc2)=C(OC(=O)COc2ccccc2)c2ccccc2S1(=O)=O | 2% | x | 13µM* | 18%[10 µM] | 2% | 41
CCOCC(O)COc1ccc(NC(=O)CC[S+](C)C)cc1 (stereo not drawn) | x | x | -97% | -29% | x | x
COc1ccc(CCn2c(C)cc(C(=O)CSc3nc(N)cc(=O)[nH]3)c2C)cc1 | -16%[46.1 µM] | 5 | 7.1µM* | -59% | 1%[38.3 µM] | 47
CC(NCC(O)COc1ccc(S(=O)(=O)N2CCOCC2)cc1)c1ccccc1 (stereo not drawn) | u | x | -3% | 2.2µM* | 12% | x
BrC(/C=N/Nc1nc(N2CCOCC2)nc(N2CCOCC2)n1)=C/c1ccccc1 | -24%[46.1 µM] | 5 | u | 28% | 14%[38.3 µM] | -96*
Cc1ccn2c(-c3csc(NCc4ccccc4)n3)c(C)nc2c1 | u | 19 | 11µM* | 26%[1.9 µM] | 30% | u
SMILES | NPSR antagonist | IMPase inh | HttQ103 aggreg | HTT ATP protect | IMPase Li inh | PNC assembly inh
Cc1ccc(S(=O)(=O)c2ccc(Oc3cccc(C)c3)cc2)cc1 | -19%[46.1 µM] | 7 | u | -53% | 29%[38.3 µM] | 78
Cc1ccc(NCc2nnc(SCC(=O)c3ccccc3)o2)c(C)c1 | -9%[46.1 µM] | u | -16% | -8% | -20%[38.3 µM] | -16
Cc1cc(C)cc(N2C(=O)CSC2c2ccccn2)c1 (stereo not drawn) | 0% | x | -4% | -12% | 6% | x
CCOc1ccc(C2C(C(N)=O)=C(C)Nc3nc(-c4cccc(Cl)c4)nn32)cc1OC (stereo not drawn) | x | 9 | x | x | x | x
Cc1cccn2c(=O)c3cc(C(=O)NCc4ccco4)c(=N)n(CCOCCO)c3nc12 | -26%[46.1 µM] | -1 | 2.8µM* | -86% | 4%[38.3 µM] | u
Cc1nc2ccccc2cc1OCc1ccccc1 | -19%[46.1 µM] | 1 | 13µM* | -23% | 11%[38.3 µM] | -25
Cc1sc(N)c(C(=O)c2cccc(C(F)(F)F)c2)c1C | x | 7 | x | 20% | 21% | x
CCC(=O)Nc1ccc(-c2cc(-c3ccccc3)nc(-c3ccc(NC(=O)CC)cc3)n2)cc1 | 3%[46.1 µM] | u | -3% | -34% | 10µM* | u
O=C(OCn1nnc2ccccc2c1=O)C1CCN(S(=O)(=O)c2cccs2)CC1 | -8%[46.1 µM] | 0 | -3% | -3%[10 µM] | 0% | -100*
N#CCCn1c(C(C#N)(CCC#N)CCC#N)nc2ccccc21 | 2%[46.1 µM] | 20 | 11% | 5% | 14%[38.3 µM] | u
COc1cccc(N2CCN(C(=O)C3CCCN(S(=O)(=O)c4ccc(Br)s4)C3)CC2)c1 (stereo not drawn) | x | 15 | x | x | x | x
CCC(=O)N(CC)C1=C(O)c2ccccc2C(=O)C1=O | 0%[46.1 µM] | 9 | -5% | -44% | 3%[38.3 µM] | u
CC(NS(=O)(=O)c1ccc(CCC(=O)N2CCN(C)CC2)cc1)c1ccccc1 (stereo not drawn) | 13%[46.1 µM] | -21 | -17% | 13% | 30%[38.3 µM] | -82*
Cc1cc(-c2ccc(N=Nc3c(S(=O)(=O)O)cc4cc(S(=O)(=O)O)cc(N)c4c3O)c(C)c2)ccc1N=Nc1c(S(=O)(=O)O)cc2cc(S(=O)(=O)O)cc(N)c2c1O | x | x | 0.02µM* | -23% | x | x
O=C(O)c1ccc(NS(=O)(=O)c2ccc3nnn(O)c3c2)cc1 | -9%[46.1 µM] | 3 | 15% | 13% | 32%[38.3 µM] | -107*
C=CC1=C(C(=O)O)N2C(=O)C(NC(=O)/C(=N\O)c3csc(N)n3)C2SC1 (stereo not drawn) | x | x | x | -2% | 14% | x
Cc1ccc(-c2cccc(C3CC=CC4C3C(=O)N(Cc3ccccc3)C4c3ccc4ccccc4c3)c2)cc1 (stereo not drawn) | -14% | x | -36%[9.22 µM] | -30%[10 µM] | x | x
N#CC1=C(N)NC(SCc2ccc(Cl)cc2)=C(C#N)C12CCCCC2 | -25%[46.1 µM] | -16 | u | -98% | 24%[38.3 µM] | -27
Oc1ccc(Cl)c2cccnc12 | x | x | -42% | -74% | 8% | x
